# Experimental data published in the supplement of paper PMC3334620.
# The full ranking holds about 33,000 sequences; the median of “E-score (-0.5 to 0.5)” is about -0.032, and the highest 2% start at about 0.36. For the sample, the highest values were picked, then their nearest neighbours and some sequences at random.
# Molecular target: T1, Sko1 (UniProt Q02100)
# T1 sequence: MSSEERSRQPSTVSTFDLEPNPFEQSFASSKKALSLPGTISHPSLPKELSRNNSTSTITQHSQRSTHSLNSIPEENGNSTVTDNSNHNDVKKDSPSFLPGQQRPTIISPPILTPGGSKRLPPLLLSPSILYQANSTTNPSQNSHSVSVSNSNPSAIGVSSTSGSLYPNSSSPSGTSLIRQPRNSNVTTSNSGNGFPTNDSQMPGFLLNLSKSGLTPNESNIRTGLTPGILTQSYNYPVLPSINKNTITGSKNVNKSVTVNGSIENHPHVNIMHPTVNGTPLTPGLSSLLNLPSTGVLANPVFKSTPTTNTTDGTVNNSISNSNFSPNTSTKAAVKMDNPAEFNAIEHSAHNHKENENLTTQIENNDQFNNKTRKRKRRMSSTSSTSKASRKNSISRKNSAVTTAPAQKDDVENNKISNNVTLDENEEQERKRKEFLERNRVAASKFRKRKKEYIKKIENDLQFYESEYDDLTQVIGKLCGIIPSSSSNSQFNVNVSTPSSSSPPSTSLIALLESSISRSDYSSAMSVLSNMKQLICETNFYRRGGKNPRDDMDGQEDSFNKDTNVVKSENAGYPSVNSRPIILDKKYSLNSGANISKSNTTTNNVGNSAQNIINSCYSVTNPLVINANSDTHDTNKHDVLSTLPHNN
# Experiment: PBM E-score (8-mer binding enrichment) (E-score (-0.5 to 0.5)); higher = stronger / more preferred TF binding
# Conditions: protein concentration: 200 nM; construct: GST-full length
# Method: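 Universal 'all 10-mer' protein binding microarrays (Agilent AMADID 015681) probed with GST-tagged S. cerevisiae TFs (full-length or DBD) made by in vitro transcription/translation (PURExpress), about 100-200 nM. Bound TF was detected with fluorescent anti-GST. Each ungapped 8-mer (which stands for itself and its reverse complement) is scored by the PBM enrichment score (E-score), a modified Wilcoxon-Mann-Whitney statistic from -0.5 to +0.5, computed with the Universal PBM Analysis Suite. Scale: above 0.35 generally sequence-specific binding.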
row,Sequence,PBM E-score
1,CGTCAAAA,0.36
2,CCACCTGA,-0.0745
3,ACCTGGCG,-0.109
4,AAGTGACG,0.445
5,ATAACGGG,0.00173
6,CCGTACCA,-0.118
7,ATGTACGA,0.143
8,CTGCGTCC,-0.112
9,AGGAGCCC,-0.142
10,ATTGTTAG,0.0985
11,CCGTATTC,0.0573
12,TGACATAA,0.424
13,ACGTCACA,0.481
14,CACGTAAG,0.448
15,TAATGACA,0.364
16,ACGTAACC,0.469
17,AGGTGACA,0.118
18,ACCACGGG,-0.243
19,CCACTCAG,-0.212
20,GAAGGTAA,0.0069
21,CCGTAGCC,-0.259
22,CGCCCGGA,-0.211
23,AAACACGA,0.163
24,CGTTCTAA,0.131
25,ACGTGTGC,0.388

row,Sequence,PBM E-score
1,CTCTTTCA,-0.0826
2,CATCTTAC,0.228
3,ATTGCGAG,-0.0027
4,ATACGAAC,0.256
5,TCGTAACA,0.275
6,AACGCAAT,0.38
7,ACTTTTGC,0.185
8,AAATGATT,0.263
9,GGTCACCA,-0.28
10,ACGTGTAT,0.414
11,AGTATTTC,0.108
12,ATTACATG,0.324
13,ATTCCCGG,-0.0536
14,ACCGCATC,-0.161
15,ACCACGTA,0.441
16,CCGCTTCC,-0.273
17,AGATTACT,0.201
18,ACACACGG,-0.0648
19,GACGTGCA,0.389
20,CACACGGC,-0.0173
21,AACCAGAA,0.0649
22,CCTAATCC,-0.11
23,ATATGACC,0.00457
24,ACCATTGA,0.0435
25,ATATGCGC,0.0277

row,Sequence,PBM E-score
1,TACGTGAA,0.425
2,CTTCCCGC,-0.0138
3,TACGCCTA,0.208
4,CGGCGTGA,-0.0945
5,ACATGGTA,0.00395
6,CCCTAGGC,-0.269
7,CCGGATTC,-0.0976
8,ACGTAGAA,0.434
9,TAATATTA,0.362
10,AGACAGAT,0.0457
11,ACGCGTCA,0.436
12,GCTCGTCA,0.351
13,AAGTAGGC,-0.0531
14,AAAGGCCA,-0.118
15,AATATGAG,0.146
16,ACGTCAGT,0.469
17,CGTATTAA,0.362
18,CTGACGCC,0.159
19,GCATCGCA,-0.35
20,CAAAAATC,0.131
21,CCCCAACC,-0.062
22,ACTTAGTG,0.00172
23,CCTACGAA,0.0841
24,GACGTCAA,0.47
25,ACCTCCGG,-0.282

row,Sequence,PBM E-score
1,ACGCCAAA,0.0451
2,CTACTCAC,0.168
3,CTAAGATA,-0.023
4,GATCAAAA,0.0898
5,ACACGCAA,0.376
6,CGCGAACC,-0.0595
7,CCACGTAC,0.374
8,GTGTCATA,0.298
9,CCTACGAC,0.0224
10,CGCACGCA,0.211
11,GGTAATCA,0.0412
12,CCATTACA,0.089
13,ATCCGTAA,0.0757
14,AGGCACGA,0.0425
15,GCACTTAA,0.109
16,ATAGGTCG,-0.195
17,ACCTACGG,-0.217
18,AAAACGCC,0.0157
19,GTCAACCA,0.0809
20,ACGACGGA,0.0966
21,AATCCCGA,0.105
22,ACGTGACT,0.324
23,TGACGACA,0.467
24,AGAGGGCT,-0.406
25,ACCAATGG,-0.28

row,Sequence,PBM E-score
1,AACGTCAG,0.429
2,AATCACGT,0.429
3,AAGCTACG,0.251
4,GTCCGTAA,0.00251
5,ACGGACTA,0.0518
6,ACGCACAT,0.387
7,CCTACGGA,-0.182
8,CGTATATC,0.319
9,GACGTCCA,0.331
10,AGTATGAT,0.286
11,CACTGACG,0.424
12,AGCTGACG,0.347
13,AGGTAGGG,-0.137
14,CGTGACGA,0.411
15,AACGCATA,0.219
16,GTTACGCA,0.417
17,AGATGCAT,-0.0801
18,GGCCCTAA,-0.259
19,TATCGTCA,0.42
20,AATTACAG,0.113
21,GGCAGATA,-0.0846
22,AATATGAC,0.367
23,CTAGCTAC,-0.105
24,AATTACTA,0.195
25,CGTGCTAC,0.208

row,Sequence,PBM E-score
1,CATGCCTC,0.0373
2,AGCTTTGC,-0.179
3,GTAGAGGA,-0.194
4,AAAGGTAT,0.0611
5,CCGTAACC,-0.0904
6,CGCGAATA,0.0754
7,CCACGTAG,0.377
8,CCTCACAG,-0.175
9,ACTACGCA,0.367
10,AAACACGC,0.316
11,AACGCACG,0.31
12,AAACGTGT,0.288
13,TGAAGACA,0.0964
14,CGTATGTC,0.321
15,ATGACATG,0.357
16,ACGTGAAA,0.386
17,GACGTCAC,0.487
18,CAACATCA,0.294
19,GGACGTCC,-0.151
20,TATTACAA,0.221
21,GCCACGGA,-0.215
22,CGCCACAG,-0.198
23,CGGACGTA,0.353
24,AAGTAAAT,0.139
25,ATTACGTG,0.487

row,Sequence,PBM E-score
1,TACGCGTA,0.387
2,CAAACGTA,0.416
3,AGACGCAC,0.104
4,ATACGCAG,0.296
5,GTGAGGTA,0.0525
6,CGTGTGGA,0.00704
7,ATACATCC,0.0616
8,AGTGACCA,-0.178
9,TTACAGAA,-0.0258
10,CTCGGTAC,-0.0539
11,CACGTTAA,0.244
12,ACGTGGGG,0.316
13,AATGTCGT,0.371
14,ACGTAGTA,0.446
15,CGATCTAA,0.0385
16,ATCCATGG,-0.237
17,AAGTACCT,-0.0422
18,ATGAAATG,-0.059
19,CATCGTCG,-0.16
20,CAACGTAC,0.326
21,AAGTCGTG,0.00032
22,ATGATTCC,0.169
